Source: PubChem
Hits are enriched below; roughly 6.7% of the tested compounds scored in any of these assays.
KB-3-1 tox: kills parental KB-3-1 adenocarcinoma cells; KB-3-1 viability, CellTiter-Glo ATP luminescence, 72 h; Potency, µM (top dose mostly 46.1 µM), usual class: cytotoxic; actives 1.4% (n = 400,000); note: nearly all actives have a fitted effect of over 60% in size
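Parental KB-3-1 adenocarcinoma cells in phenol-red-free DMEM with 10% FBS were pin-treated with compounds at several concentrations, incubated 72 h at 37 °C, and viability read by CellTiter-Glo luminescence; concentration-effect curves were fitted after normalization.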
PINK1 modulator: PINK1 expression modulation; actives 0.2% (n = 410,000); Potency, µM (doses to about 76.6 µM), usual class: activators; PINK1 immunofluorescence, high-content cytometry, 24 h; active = well fitted activation curve with a large enough effect; inconclusive = small, poorly fitted or top-dose-only effect; cell line not stated here; note: nearly all actives have a fitted effect of over 65% in size
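Cells are seeded, rested 12 hours, then given compound at five concentrations or DMSO for 24 hours. After fixation, blocking and antibody staining, PINK1 amount and mitochondrial localization are scored; CCCP serves as control.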
KB-V1 cytotox: KB-V1 MDR subline cytotoxicity | KB-V1 MDR cells viability, CellTiter-Glo, 72 h | Potency, µM (series often up to 46.1 µM), hits mostly cytotoxic | actives 3.4% (n = 400,000); note: nearly all actives have a fitted effect of over 60% in size
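Cells of the MDR subline KB-V1 are plated, dosed with compound at multiple concentrations, and incubated 72 h at 37 degrees C; CellTiter-Glo is then added and luminescence read after 10 min.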
MCF10A rerep: DNA re-replication induction in MCF 10a cells. actives 2.9% (n = 350,000). MCF 10A DNA re-replication, Hoechst nuclear intensity, 48 h. Potency, µM (doses to about 46.1 µM), usual class: activators; note: nearly all actives have a fitted effect of over 50% in size
SW480 rerep: DNA re-replication induction in SW480 cells. SW480 DNA re-replication, Hoechst DNA content imaging, 48 h. Potency, µM (top dose mostly 46.1 µM), usual class: activators. actives 1.8% (n = 340,000). AID 624297; note: nearly all actives have a fitted effect of over 55% in size
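Cells (250 per well) received 23 nL compound or DMSO by pin tool and were kept 48 hr at 37 C, 5% CO2. Nuclei were then stained with Hoechst for 40 min and scanned for DNA content.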
Large screens that a line does not name were inactive. Unless noted, calls come from the whole dose curve; as a rule, active = well fitted curve in the direction sought with a large enough effect; inconclusive = small, poorly fitted or top-dose-only effect, or another doubt; inactive = no such curve, though single readings can be large; an effect the other way counts as inactive or inconclusive.

COc1ccc(CNC(=O)C2Cc3c(-c4ccc5c(c4)OCO5)ccnc3O2)cc1OC (configuration not stated)	KB-3-1 tox 21µM, KB-V1 cytotox 9.2µM (no result: MCF10A rerep, SW480 rerep)
COc1ccc(CC(=O)Oc2ccc(F)cc2)cc1	KB-V1 cytotox inconclusive, MCF10A rerep 0.65µM
Cc1ccc(C)c2sc(N3CCN(C(=O)c4ccc([N+](=O)[O-])o4)CC3)nc12	KB-3-1 tox inconclusive, KB-V1 cytotox inconclusive, MCF10A rerep 9.2µM, SW480 rerep inconclusive
O=C(NCc1ccco1)C12CC3CC(C1)CC(C(=O)NCc1ccco1)(C3)C2	KB-V1 cytotox 21µM
CCOc1cc(/C=C/c2ccc3cccc([N+](=O)[O-])c3n2)ccc1O	KB-3-1 tox 12µM, KB-V1 cytotox 21µM, MCF10A rerep inconclusive (no result: SW480 rerep)
N=c1c(C(=O)NCC2CCCO2)cc2c(=O)n3ccccc3nc2n1Cc1cccnc1 (configuration not stated)	MCF10A rerep 13µM, SW480 rerep 10µM
O=C(c1ccc(N2C(=O)c3ccccc3C2=O)cc1)N1CCCCC1	none
CN(C)S(=O)(=O)c1ccc2nnn(OCC(=O)NC34CC5CC(CC(C5)C3)C4)c2c1	KB-V1 cytotox 3.7µM
CNC(=S)N/N=C/c1ccc(-c2ccc(Cl)c([N+](=O)[O-])c2)o1	MCF10A rerep inconclusive
O=C(Oc1ccccc1/C=C\C(=O)c1cc2ccccc2o1)c1ccccc1	MCF10A rerep inconclusive, SW480 rerep inconclusive
CN(CC(=O)Nc1ccc(N2CCOCC2)cc1)C(=O)CCc1cc(C(C)(C)C)c(O)c(C(C)(C)C)c1	KB-V1 cytotox 3.7µM
N#Cc1ccc(OCC(=O)OCC(=O)NC2CC2)cc1	KB-V1 cytotox inconclusive
N=c1c(C(=O)NCCc2ccccc2)cc2c(=O)n3ccccc3nc2n1Cc1ccco1	KB-V1 cytotox inconclusive, MCF10A rerep 9.2µM, SW480 rerep 18µM
Cc1ccc(N(CC(O)Cn2c3ccccc3c3ccccc32)S(C)(=O)=O)c(C)c1 (configuration not stated)	KB-3-1 tox 23.1µM, KB-V1 cytotox 13µM, MCF10A rerep inconclusive
CCN(CC)CCOc1ccc2nc(N(C)C)sc2c1	none
CCN=C1S/C(=C\c2cn(C(C)=O)nc2-c2ccccc2)C(=O)N1CC	KB-V1 cytotox 18.4µM, MCF10A rerep inconclusive
Cc1ccc(S(=O)(=O)N2CCN(C(=O)CSC(=S)N3CCCC3)CC2)c(C)c1	KB-V1 cytotox inconclusive
Cc1ccc(NS(=O)(=O)c2cc(NC(=O)C(C)Oc3ccccc3)ccc2C)c(C)c1 (configuration not stated)	KB-3-1 tox inconclusive, PINK1 modulator inconclusive, KB-V1 cytotox 18µM
COc1ccccc1NCc1nnc(-c2ccccc2)o1	none
O=C(Nc1cccc(Cl)c1Cl)c1cc(S(=O)(=O)N2CCC3(CC2)OCCO3)ccc1F	none (no result: KB-3-1 tox, KB-V1 cytotox, MCF10A rerep, SW480 rerep)
COc1ccc(OCCN2CCN(S(=O)(=O)c3ccccc3C(F)(F)F)CC2)cc1	KB-3-1 tox inconclusive, KB-V1 cytotox 2.3µM
CCOc1ccc(Nc2ncnc3c2cnn3Cc2ccccc2)cc1	KB-V1 cytotox inconclusive
C[C@]12CCC(=O)C=C1CCC1C2CC[C@@]2(C)C1CCC21OCCO1 (some centres not stated)	KB-V1 cytotox inconclusive, MCF10A rerep 21µM
CC(=O)N1CCN(c2ccc(NCc3ccc(-c4cccc(Cl)c4)o3)cc2)CC1	MCF10A rerep 21µM, SW480 rerep inconclusive
COc1ccc([C@H]2C(C(=O)O)=C[C@@H](C(C)(C)C)N2S(=O)(=O)c2ccc(C)cc2)cc1OC	KB-V1 cytotox inconclusive
O=C(Cc1cccc(C(F)(F)F)c1)NCc1cccc(Cl)c1	MCF10A rerep inconclusive, SW480 rerep inconclusive
Cc1ccc(C(=O)OCC(=O)Nc2ccc(C)c(S(=O)(=O)N3CCCCC3)c2)o1	none (no result: MCF10A rerep, SW480 rerep)
COc1ccc(CC(=O)NCc2ccc3c(c2)CCN3C(=O)c2ccc(C)cc2)cc1OC	none (no result: KB-3-1 tox, KB-V1 cytotox, MCF10A rerep, SW480 rerep)
COc1cccc(C(=O)SC2=NCCS2)c1	MCF10A rerep 14.6µM (no result: PINK1 modulator)
N=c1c(C(=O)NC2CCCCC2)cc2c(=O)n3ccccc3nc2n1Cc1ccco1	MCF10A rerep inconclusive, SW480 rerep 21µM
COc1ccc(S(=O)(=O)c2c(Nc3ccc(C)cc3C)sc(C(=O)c3ccc(F)cc3)c2N)cc1	none (no result: KB-3-1 tox, KB-V1 cytotox, MCF10A rerep, SW480 rerep)
O=C(Nc1ccc(C(F)(F)F)cc1)C1CCCN(S(=O)(=O)c2cccc3cccnc23)C1 (configuration not stated)	none (no result: MCF10A rerep, SW480 rerep)
Cc1ccccc1Cn1nc(C)c(NC(=O)C2(C)CC2(Cl)Cl)c1C (configuration not stated)	KB-V1 cytotox inconclusive, SW480 rerep 18.4µM
Cc1ccc(C(C[N+](=O)[O-])c2c(-c3ccccc3O)[nH][nH]c2=O)cc1 (configuration not stated)	KB-3-1 tox inconclusive, KB-V1 cytotox inconclusive, MCF10A rerep 12µM, SW480 rerep 15µM
CSc1ccc(Cl)c(C(=O)Nc2ccc(Cl)cn2)c1	KB-3-1 tox 23µM, MCF10A rerep 21µM, SW480 rerep 21µM
